Measured values: PubChem BioAssay (EPA / NIEHS)
Inconclusive results are not listed. The source made the active and inactive calls. Rule for the calls, unless noted: active = hit-call score of the fitted dose curve at least 0.9, where 1 is the maximum; inactive = score below 0.9.

Legend:
[1] = molecular target: Retinoic acid receptor RXR-alpha (Homo sapiens) (UniProt P19793); assay: ATG_RXRa_TRANS: Attagene TRANS-FACTORIAL HepG2 Assay for human Retinoid X Receptor alpha (RXRa) (AID 2283012; active = hit-call score of the fitted dose curve at least 0.9, where 1 is the maximum)
Sequence of Retinoic acid receptor RXR-alpha (Homo sapiens) (P19793 whole entry, looked up, the tested form may be a part): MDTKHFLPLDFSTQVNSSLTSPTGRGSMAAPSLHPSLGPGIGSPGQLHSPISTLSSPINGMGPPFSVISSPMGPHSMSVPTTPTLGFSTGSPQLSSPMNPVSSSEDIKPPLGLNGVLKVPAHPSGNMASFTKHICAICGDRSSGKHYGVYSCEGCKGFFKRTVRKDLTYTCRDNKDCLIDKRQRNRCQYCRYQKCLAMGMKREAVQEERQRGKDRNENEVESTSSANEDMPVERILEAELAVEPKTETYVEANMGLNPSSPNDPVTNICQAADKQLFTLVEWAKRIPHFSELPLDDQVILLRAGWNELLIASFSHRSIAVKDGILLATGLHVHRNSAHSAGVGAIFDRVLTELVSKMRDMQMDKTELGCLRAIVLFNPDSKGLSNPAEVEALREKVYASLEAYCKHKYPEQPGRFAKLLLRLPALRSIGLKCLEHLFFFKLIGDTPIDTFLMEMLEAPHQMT
Outline: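 Measures exogenous chimeric NR-GAL4 activity in transfected HepG2 liver cells after 24 h of dosing. Induced reporter mRNA was detected by RT-PCR with capillary electrophoresis, and gain of signal was analysed against DMSO.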

[2] = molecular target: human Retinoid X Receptor beta (RXRb), RXRB (gene 6257) (UniProt P28702); assay: ATG_RXRb_TRANS: Attagene TRANS-FACTORIAL HepG2 Assay for human Retinoid X Receptor beta (RXRb) (AID 2283013; active = hit-call score of the fitted dose curve at least 0.9, where 1 is the maximum)
Sequence of human Retinoid X Receptor beta (RXRb), RXRB (gene 6257) (P28702 whole entry, looked up, the tested form may be a part): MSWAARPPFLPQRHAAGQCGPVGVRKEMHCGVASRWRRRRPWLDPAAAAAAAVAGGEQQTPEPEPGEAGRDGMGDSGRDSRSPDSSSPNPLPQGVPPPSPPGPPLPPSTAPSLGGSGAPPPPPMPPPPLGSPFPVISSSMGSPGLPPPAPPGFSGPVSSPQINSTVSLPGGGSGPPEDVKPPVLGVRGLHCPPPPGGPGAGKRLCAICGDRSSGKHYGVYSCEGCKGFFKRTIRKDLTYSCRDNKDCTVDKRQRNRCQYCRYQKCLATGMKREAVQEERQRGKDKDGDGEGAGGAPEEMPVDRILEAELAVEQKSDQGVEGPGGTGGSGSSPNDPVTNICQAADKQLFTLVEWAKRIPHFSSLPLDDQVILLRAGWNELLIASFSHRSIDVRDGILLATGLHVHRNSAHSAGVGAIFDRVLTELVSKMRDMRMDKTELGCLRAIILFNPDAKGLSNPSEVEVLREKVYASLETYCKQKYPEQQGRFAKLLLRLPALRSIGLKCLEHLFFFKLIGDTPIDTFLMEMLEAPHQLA
Outline: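 Chimeric receptor-Gal4 activity was assessed in transiently transfected human HepG2 cells after 24 h exposure. Transcripts from GAL4-UAS reporters were quantified by fluorescent RT-PCR and capillary electrophoresis, with DMSO as negative control and baseline.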

[3] = molecular target: human Thyroid Receptor alpha (THRa1), THRA (gene 7067) (UniProt P10827); assay: ATG_THRa1_TRANS: Attagene TRANS-FACTORIAL HepG2 Assay for human Thyroid Receptor alpha (THRa1) (AID 2283014; active = hit-call score of the fitted dose curve at least 0.9, where 1 is the maximum)
Sequence of human Thyroid Receptor alpha (THRa1), THRA (gene 7067) (P10827 whole entry, looked up, the tested form may be a part): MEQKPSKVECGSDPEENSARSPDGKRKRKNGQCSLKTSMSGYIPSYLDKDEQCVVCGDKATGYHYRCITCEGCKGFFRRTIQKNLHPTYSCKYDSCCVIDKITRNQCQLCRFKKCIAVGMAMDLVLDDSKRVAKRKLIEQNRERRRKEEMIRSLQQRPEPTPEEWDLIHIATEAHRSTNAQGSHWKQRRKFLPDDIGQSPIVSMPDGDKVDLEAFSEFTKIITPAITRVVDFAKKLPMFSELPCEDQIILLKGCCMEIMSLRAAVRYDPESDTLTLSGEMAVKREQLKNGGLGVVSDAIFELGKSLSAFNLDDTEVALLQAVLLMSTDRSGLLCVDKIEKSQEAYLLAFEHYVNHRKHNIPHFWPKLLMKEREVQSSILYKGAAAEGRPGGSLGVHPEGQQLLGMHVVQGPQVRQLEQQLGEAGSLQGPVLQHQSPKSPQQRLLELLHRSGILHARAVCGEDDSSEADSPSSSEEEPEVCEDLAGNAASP
Outline: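 Reporter transcript induction, read by capillary electrophoresis of 6-FAM-labelled RT-PCR products, reflects activity of a transfected THRa1-Gal4 fusion in HepG2 liver cells. Cells were dosed for 24 h; activity was fitted in the positive direction against DMSO.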

[4] = read-out: E-selectin (Homo sapiens) (UniProt P16581); assay: BSK_3C_Eselectin: BioMAP Diversity Plus: 3C Assay for Eselectin Biomarker Activity (AID 2283015); settings: primary human endothelial cells (HUVEC); actives raise or lower the signal
Outline: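 ELISA read-out of E-selectin on endothelial monolayers after 24 h chemical treatment. Human umbilical vein primary cells served as the system, with DMSO defining baseline activity for bidirectional fitting.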

[5] = read-out: Interleukin-1 alpha (IL1a), IL1A (gene 3552); assay: BSK_BE3C_IL1a: BioMAP Diversity Plus: BE3C Assay for Interleukin-1 alpha (IL1a) Biomarker Activity (AID 2283016); settings: primary human bronchial epithelial cells; actives raise or lower the signal
Outline: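 Signal from IL-1a ELISA, taken 24 h after chemical dosing of human bronchial epithelial cells, is compared with DMSO as baseline using bidirectional curve fitting.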

[6] = read-out: Monocyte Chemoattractant Protein-1 (MCP1), CCL2 (gene 6347); assay: BSK_3C_MCP1: BioMAP Diversity Plus: 3C Assay for Monocyte Chemoattractant Protein-1 (MCP1) Biomarker Activity (AID 2283017); settings: primary human endothelial cells (HUVEC); actives raise or lower the signal
Outline: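 ELISA read-out of MCP-1 from human umbilical vein endothelial cell cultures harvested 24 h post-dosing. Gain or loss of signal was fitted relative to DMSO.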

[7] = read-out: Monocyte Chemoattractant Protein-1 (MCP1), CCL2 (gene 6347); assay: BSK_4H_MCP1: BioMAP Diversity Plus: 4H Assay for Monocyte Chemoattractant Protein-1 (MCP1) Biomarker Activity (AID 2283018); settings: primary human endothelial cells (HUVEC); actives raise or lower the signal
Outline: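 Endothelial cells from umbilical vein were treated with test chemical, then after 24 h MCP-1 levels were quantified by ELISA; endpoint values came from bidirectional fitting with DMSO as baseline of activity.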

[8] = read-out: Human Leukocyte Antigen - DR isotype (HLADR), HLA-DRA (gene 3122); assay: BSK_3C_HLADR: BioMAP Diversity Plus: 3C Assay for Human Leukocyte Antigen - DR isotype (HLADR) Biomarker Activity (AID 2283019); settings: primary human endothelial cells (HUVEC); actives raise or lower the signal
Outline: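 ELISA readout of surface HLA-DR on human umbilical vein endothelium, taken 24 h after chemical treatment. Gain- and loss-of-signal were both fitted relative to DMSO.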

[9] = read-out: Interleukin-8 (IL8), CXCL8 (gene 3576); assay: BSK_3C_IL8: BioMAP Diversity Plus: 3C Assay for Interleukin-8 (IL8) Biomarker Activity (AID 2283020); settings: primary human endothelial cells (HUVEC); actives raise or lower the signal
Outline: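 Endothelial primary cells of human umbilical vein origin are dosed with chemical; after 24 h the IL-8 biomarker is measured by ELISA, and concentration–response is fitted in both directions versus DMSO.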

[10] = read-out: Monokine induced gamma interferon (MIG), CXCL9 (gene 4283); assay: BSK_3C_MIG: BioMAP Diversity Plus: 3C Assay for Monokine induced gamma interferon (MIG) Biomarker Activity (AID 2283021); settings: primary human endothelial cells (HUVEC); actives raise or lower the signal
Outline: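 Endothelial primary cells (human umbilical vein) are dosed with test chemical in the 3C system. MIG levels are measured by ELISA at 24 h and fitted in both directions relative to DMSO.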

[11] = BSK_3C_SRB: Viability Assessment in the BioMAP Diversity Plus: 3C Assay (AID 2283023); settings: primary human endothelial cells (HUVEC);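 note: fitted both ways against DMSO so a hit may be signal rise or drop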
Outline: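 Absorbance at 560 nm of sulforhodamine B-stained (0.1%) total protein served as a cytotoxicity readout in human umbilical vein endothelial cells, 24 h after chemical treatment. Signal was fitted bidirectionally relative to DMSO.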

[12] = read-out: Matrix Metallopeptidase 1 (MMP1), MMP1 (gene 4312); assay: BSK_BE3C_MMP1: BioMAP Diversity Plus: BE3C Assay for Matrix Metallopeptidase 1 (MMP1) Biomarker Activity (AID 2283024); settings: primary human bronchial epithelial cells; actives raise or lower the signal
Outline: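 MMP1 signal, measured by ELISA after a 24 h chemical exposure of human primary bronchial epithelial cells, is analysed with bidirectional fitting using DMSO as negative control.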

[13] = BSK_3C_Vis: BioMAP Diversity Plus: 3C Assay for Morphology Visualization (AID 2283025); settings: primary human endothelial cells (HUVEC);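 note: fitted both ways so gain or loss versus DMSO counts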
Outline: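 Morphology read by light microscopy serves as a background control for the multiplexed 3C assay in human umbilical vein endothelial cells, taken 24 h after dosing, with DMSO as the negative control and bidirectional curve fitting.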

[14] = read-out: Pselectin, SELP (gene 6403); assay: BSK_4H_Pselectin: BioMAP Diversity Plus: 4H Assay for Pselectin Biomarker Activity (AID 2283026); settings: primary human endothelial cells (HUVEC); actives raise or lower the signal
Outline: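 Endothelial primary cells (human umbilical vein) are dosed, incubated 24 h, and assayed for surface P-selectin by ELISA; responses in either direction are fitted relative to the DMSO negative control.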

[15] = BSK_4H_SRB: Viability Assessment in the BioMAP Diversity Plus: 4H Assay (AID 2283027); settings: primary human endothelial cells (HUVEC);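 note: cells exposed to compound for 24 h before staining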;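 for AC50: curves fitted both ways versus DMSO so AC50 may be loss or gain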
Outline: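 Cytotoxicity read-out in primary human endothelial cells: after 24 h compound exposure, cells were TCA-fixed (10%), stained with 0.1% SRB and absorbance taken at 560 nm. Values fitted in both directions relative to DMSO.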

[16] = BSK_BE3C_SRB: Viability Assessment in the BioMAP Diversity Plus: BE3C Assay (AID 2283028); settings: primary human bronchial epithelial cells
Outline: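 Cells (human bronchial epithelial, primary) are treated with chemicals, and after 24 h the parallel cultures are fixed in 10% TCA. These are then stained with 0.1% SRB and read at 560 nm. Gain or loss of signal is fitted relative to DMSO.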

[17] = read-out: Thrombomodulin, THBD (gene 7056); assay: BSK_3C_Thrombomodulin: BioMAP Diversity Plus: 3C Assay for Thrombomodulin Biomarker Activity (AID 2283029); settings: primary human endothelial cells (HUVEC); actives raise or lower the signal
Outline: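 Endothelial cells from umbilical vein are dosed with test chemical and incubated 24 h. Thrombomodulin is then quantified by ELISA, with DMSO serving as negative control and activity baseline.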

[18] = read-out: Urokinase-type plasminogen activator receptor (uPAR), PLAUR (gene 5329); assay: BSK_4H_uPAR: BioMAP Diversity Plus: 4H Assay for Urokinase-type plasminogen activator receptor (uPAR) Biomarker Activity (AID 2283030); settings: primary human endothelial cells (HUVEC); actives raise or lower the signal
Outline: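 Cell-surface uPAR ELISA signal, measured 24 h after dosing human umbilical vein endothelial cells, was analyzed with bidirectional fitting relative to DMSO. Parallel SRB staining of total protein tracked overt cytotoxicity.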

[19] = read-out: Vascular endothelial growth factor receptor 2 (Homo sapiens) (UniProt P35968); assay: BSK_4H_VEGFRII: BioMAP Diversity Plus: 4H Assay for Vascular endothelial growth factor receptor 2 (VEGFR2) Biomarker Activity (AID 2283031); settings: primary human endothelial cells (HUVEC); actives raise or lower the signal;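 for AC50: cell-surface VEGFR2 protein level quantified by ELISA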
Outline: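 ELISA read-out of VEGFRII in primary human umbilical vein endothelium, taken 24 h after chemical treatment. Responses are expressed relative to DMSO, with bidirectional fitting.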

[20] = molecular target: human Vitamin D Receptor (VDR), VDR (gene 7421) (UniProt P11473); assay: ATG_VDR_TRANS: Attagene TRANS-FACTORIAL HepG2 Assay for human Vitamin D Receptor (VDR) (AID 2283022; active = hit-call score of the fitted dose curve at least 0.9, where 1 is the maximum)
Sequence of human Vitamin D Receptor (VDR), VDR (gene 7421) (P11473 whole entry, looked up, the tested form may be a part): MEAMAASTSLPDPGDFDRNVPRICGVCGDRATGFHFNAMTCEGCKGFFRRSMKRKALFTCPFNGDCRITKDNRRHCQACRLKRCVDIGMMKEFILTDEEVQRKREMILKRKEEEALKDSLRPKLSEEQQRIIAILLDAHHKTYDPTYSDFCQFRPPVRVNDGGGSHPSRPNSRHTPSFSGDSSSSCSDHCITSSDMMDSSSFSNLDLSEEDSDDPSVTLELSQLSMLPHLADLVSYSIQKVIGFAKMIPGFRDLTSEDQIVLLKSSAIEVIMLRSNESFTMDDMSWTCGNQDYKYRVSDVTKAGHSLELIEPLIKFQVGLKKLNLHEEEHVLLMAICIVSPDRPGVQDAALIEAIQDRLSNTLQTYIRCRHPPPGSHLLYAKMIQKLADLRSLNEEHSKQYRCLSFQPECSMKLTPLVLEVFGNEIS
Outline: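 Steps: transfect HepG2 with GAL4-UAS-driven reporter constructs; dose compounds 24 h; isolate RNA, reverse-transcribe, PCR-amplify with 6-FAM-labelled primer extension and HpaI digestion; quantify fragments by capillary electrophoresis relative to DMSO.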

Measured: AC50

Sequence of E-selectin (Homo sapiens) (P16581 whole entry, looked up): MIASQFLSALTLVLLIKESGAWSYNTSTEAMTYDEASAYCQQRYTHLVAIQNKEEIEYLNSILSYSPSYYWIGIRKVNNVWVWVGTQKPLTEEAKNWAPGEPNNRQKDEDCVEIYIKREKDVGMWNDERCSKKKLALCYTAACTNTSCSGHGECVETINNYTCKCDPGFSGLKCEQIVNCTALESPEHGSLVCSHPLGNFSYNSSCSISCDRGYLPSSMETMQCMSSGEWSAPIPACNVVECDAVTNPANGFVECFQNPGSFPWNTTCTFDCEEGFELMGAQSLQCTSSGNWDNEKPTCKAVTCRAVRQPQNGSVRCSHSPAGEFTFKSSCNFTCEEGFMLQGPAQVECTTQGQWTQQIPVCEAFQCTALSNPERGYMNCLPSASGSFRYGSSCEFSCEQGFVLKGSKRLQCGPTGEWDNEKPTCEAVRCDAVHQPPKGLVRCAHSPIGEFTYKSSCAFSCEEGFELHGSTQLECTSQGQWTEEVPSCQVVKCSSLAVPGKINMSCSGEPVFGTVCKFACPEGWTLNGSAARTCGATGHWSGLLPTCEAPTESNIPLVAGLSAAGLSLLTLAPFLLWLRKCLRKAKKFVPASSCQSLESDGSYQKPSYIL

NC(=O)CCl
not listed: [20]
inactive: all other assays above

OC(Cc1ccccc1Cl)(Cn1cncn1)C1(Cl)CC1 (centres undefined)
inactive: all assays above

c1ccc(-c2cccc(-c3ccccc3)c2)cc1
inactive: [1] | [3] | [10] | [16] | [17] | [18]
active: [2] 7.98 µM | [4] 11.4 µM | [5] 11.6 µM | [6] 12.4 µM | [7] 5.91 µM | [8] 9.9 µM | [9] 7.45 µM | [11] 10.7 µM | [12] 0.136 µM | [13] 13 µM | [14] 12.4 µM | [15] 20 µM | [19] 11 µM

Nc1c(Oc2ccccc2)cc(O)c2c1C(=O)c1ccccc1C2=O
active: [2] 17.4 µM | [12] 5.87 µM
inactive: all other assays above

CN(C)C(=S)S
active: [2] 27 µM | [5] 29.6 µM | [12] 13.2 µM
not listed: [19]
inactive: all other assays above

Oc1cccc(-c2ccccc2)c1
active: [2] 36.6 µM | [4] 32 µM | [6] 30.6 µM | [7] 20 µM | [8] 32.9 µM | [11] 20 µM | [13] 38.9 µM | [15] 20 µM
not listed: [20]
inactive: all other assays above

Oc1cc(Cl)c(Cl)cc1Cl
active: [2] 151 µM | [4] 35.4 µM | [6] 33.3 µM | [7] 20 µM | [8] 16.8 µM | [9] 31.7 µM | [11] 28.7 µM | [13] 39 µM | [14] 25.6 µM | [15] 25.5 µM | [18] 27.4 µM | [19] 31 µM
inactive: [1] | [3] | [5] | [10] | [12] | [16] | [17]

C=CC(=O)[O][Sn]([CH2]CCC)([CH2]CCC)[CH2]CCC
active: [1] 0.00177 µM | [2] 0.000682 µM
inactive: [3] | [20]
